Laboratory results reported in PubChem BioAssay.

system: glycogen synthase kinase-3 (GSK3A per assay name; protocol says GSK3B); assay: GSK3 binders on small-molecule microarrays, primary screen, biochemical, small-molecule microarray, 635 nm fluorescence, GSK3A (AID 1103); settings: small-molecule microarray binding, fluorescence 635 nm; higher = more signal; also: the record names both GSK3A and GSK3B

Compound	composite z-score
COCCOC(=O)N1C(=O)[C@@]2(c3cc(C#CCC(C(=O)OC)C(=O)OC)ccc31)[C@H](C(=O)NC[C@H](O)c1ccccc1)[C@H]1C(=O)O[C@H](c3ccccc3)[C@H](c3ccccc3)N1[C@@H]2c1ccc(O)cc1	1.22
Cc1cccc([C@H]2C[C@H]3C(Br)=C[C@@H]2C(=O)[C@]32CO2)c1	-0.869
C=CCC(OC(C)=O)[C@@H]1[C@@H](N(Cc2ccc(-c3cccc(C(F)(F)F)c3)o2)C(=O)c2cccc3ccccc23)c2cc(OCCCO)ccc2N1C(=O)Cc1ccc(OC)cc1 (some centres not stated)	-1.13
CC(C)C[C@@H]1NC(=O)[C@@]23C(=O)N[C@@H](Cc4ccccc4)C2[C@H](C)[C@@]2(C)O[C@H]2C3/C=C/C/C=C\CNC(=O)[C@@H](C)NC1=O (some centres not stated)	-0.608
CCOC(=O)C1=CCN(S(=O)(=O)c2ccc(C)cc2)C1c1ccccc1 (configuration not stated)	0.509
COCCOC(=O)N1C(=O)[C@@]2(c3ccccc31)[C@H](c1ccccc1OCCO)N1[C@H](c3ccccc3)[C@H](c3ccccc3)OC(=O)[C@H]1[C@@H]2C(N)=O	1.25
C=C(COC)C(=O)CC[C@@H](OC(=O)c1cccnc1)c1ccccc1OCCO	-0.0625

target: Epidermal growth factor receptor (Homo sapiens) (UniProt P00533); assay: EGFR binders on small-molecule microarrays, primary screen, biochemical, small-molecule microarray, 635 nm fluorescence (AID 1104); settings: EGFR binding, higher = more signal;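 also: score merges 667 nm emission intensity with spot signal to noise over triplicate slides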
Sequence (P00533 whole entry, looked up): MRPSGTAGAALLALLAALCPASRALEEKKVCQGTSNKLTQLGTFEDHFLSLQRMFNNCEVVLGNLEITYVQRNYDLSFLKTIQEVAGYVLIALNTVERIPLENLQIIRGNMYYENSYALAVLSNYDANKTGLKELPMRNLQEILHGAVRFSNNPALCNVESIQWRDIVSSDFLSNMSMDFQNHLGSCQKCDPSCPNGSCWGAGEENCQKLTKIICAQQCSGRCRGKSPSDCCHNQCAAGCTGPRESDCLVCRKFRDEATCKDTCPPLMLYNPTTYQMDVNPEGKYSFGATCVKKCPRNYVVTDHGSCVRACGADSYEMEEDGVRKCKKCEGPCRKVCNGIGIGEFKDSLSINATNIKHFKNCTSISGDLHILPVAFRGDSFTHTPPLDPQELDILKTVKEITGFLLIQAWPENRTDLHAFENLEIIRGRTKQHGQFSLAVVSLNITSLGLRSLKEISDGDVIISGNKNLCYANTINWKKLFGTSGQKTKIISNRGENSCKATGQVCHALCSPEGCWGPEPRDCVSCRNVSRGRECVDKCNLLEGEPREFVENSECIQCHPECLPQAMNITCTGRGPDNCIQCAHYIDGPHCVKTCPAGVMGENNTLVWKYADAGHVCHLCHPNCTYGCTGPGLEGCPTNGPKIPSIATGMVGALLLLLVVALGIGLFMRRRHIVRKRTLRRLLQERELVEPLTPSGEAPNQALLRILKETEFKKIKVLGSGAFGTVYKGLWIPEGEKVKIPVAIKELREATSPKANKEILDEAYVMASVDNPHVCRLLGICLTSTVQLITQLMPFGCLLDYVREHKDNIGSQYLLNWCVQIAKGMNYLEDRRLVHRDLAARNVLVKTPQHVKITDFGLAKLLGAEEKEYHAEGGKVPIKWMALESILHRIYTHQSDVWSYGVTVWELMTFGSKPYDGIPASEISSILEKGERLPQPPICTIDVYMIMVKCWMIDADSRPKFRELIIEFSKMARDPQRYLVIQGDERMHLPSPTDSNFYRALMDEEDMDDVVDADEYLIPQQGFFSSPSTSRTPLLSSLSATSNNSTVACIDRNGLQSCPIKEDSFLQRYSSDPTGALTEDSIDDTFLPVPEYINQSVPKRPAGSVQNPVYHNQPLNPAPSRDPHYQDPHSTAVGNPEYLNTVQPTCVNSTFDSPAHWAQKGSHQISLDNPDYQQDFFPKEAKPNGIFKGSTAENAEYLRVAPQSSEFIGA

Compound	composite z-score
[N-]=[N+]=Nc1ccccc1C[C@]1(C(=O)O)N=C(c2ccc(OCCCO)cc2)O[C@H]1c1ccccc1	-0.839
CN1C(=O)[C@@]2(Cc3ccccc3)N=C(c3ccc(OCCCO)cc3)O[C@H]2c2ccccc21	0.261
NC(=O)[C@@H]1[C@H]2C(=O)O[C@H](c3ccccc3)[C@H](c3ccccc3)N2[C@H](c2ccc(OCCO)cc2)[C@@]12C(=O)Nc1ccc(C#CCCO)cc12	-0.385
Cc1ccc(S[C@]2(C(=O)NC(C)C)CC(=O)N(Cc3ccccc3Cl)[C@@H]2c2ccc(CO)cc2)cc1	-1.04
CC(C)=CCCC(C)=CC(O)C1C=CC2C(=O)N(c3ccccc3)C(=O)C2N1Nc1ccccc1F (configuration not stated)	0.329
COc1cc2c(cc1OC)CN(C(=O)[C@@H]1[C@H]3C(=O)O[C@H](c4ccccc4)[C@H](c4ccccc4)N3[C@H](c3ccc(O)cc3)[C@@]13C(=O)Nc1ccc(C#CCCO)cc13)CC2	-0.0629
COc1cc(NN2C(C(O)C3CCCCC3)C=CC3C(=O)N(C)C(=O)C32)cc(OC)c1OC (configuration not stated)	0.203
CC(C)C(CO)N1C(=O)[C@@H]2[C@H]3C(=O)OCC=C[C@H]3OC23C=CCN(C(C)(C)C)C(=O)[C@@H]13 (some centres not stated)	-0.257
COC(=O)[C@@]1(Cc2ccc(OC)cc2)[C@H]2c3cc(C(=O)N4CCCC4)n(Cc4ccc(S(C)(=O)=O)cc4)c3C[C@H]2CN1C(=O)c1ccccc1	0.348
CCCNC(=O)[C@@]1(Sc2ccc(C)cc2)CC(=O)N(C2CCCCC2)[C@@H]1c1ccc(CO)cc1I	-0.0215
CO[C@H]1O[C@H](CO)[C@@H](OC(=O)Nc2ccc(C#N)cc2)[C@@H]2OC(=O)[C@H](Cc3cccc(Br)c3)C/C=C/C[C@@H](Cc3cccc(Br)c3)C(=O)O[C@@H]12	0.223
COCCOC(=O)N1C(=O)[C@@]2(c3cc(C#CC4(O)CCCCCC4)ccc31)[C@H](C(=O)N1CCN(c3ncccn3)CC1)[C@H]1C(=O)O[C@H](c3ccccc3)[C@H](c3ccccc3)N1[C@@H]2c1ccccc1OCCO	0.906
CCCC=C(CCC)[C@@H](NC(=O)CCc1ccccc1)c1ccc(C(F)(F)F)cc1	0.0694
CC(C)[C@H]1NC(=O)[C@@]23C(=O)N[C@@H](Cc4ccccc4)C2[C@H](C)[C@@]2(C)O[C@H]2C3/C=C/CCC/C=C/CNC(=O)[C@H](Cc2ccccc2)NC1=O (some centres not stated)	-0.023
CCCCNC(=O)c1ccc(C#C[Si](C(C)C)(C(C)C)C(C)C)c(OC(C)=O)c1	1.36
C=C(/C(=C/C[C@H](OC(=O)c1ccncc1)c1ccccc1OCCO)c1cnc2ccccc2c1)C(C)C	1.15
COc1cc(NN2C(C(O)c3cc(OC)c(OC)c(OC)c3)C=CC3C(=O)N(c4ccccc4)C(=O)C32)cc(OC)c1OC (configuration not stated)	0.165
COC(=O)[C@@]1(Cc2ccccc2)[C@H]2c3cc(C(=O)N4CCCC4)n(CCSCCO)c3C[C@H]2CN1C(=O)c1ccccc1	-0.0631

Compound	composite z-score
COCCOC(=O)N1C(=O)[C@@]2(c3cc(C#Cc4ccc(OC)cc4)ccc31)[C@H](c1ccc(OCCO)cc1)N1[C@H](c3ccccc3)[C@H](c3ccccc3)OC(=O)[C@H]1[C@@H]2C(=O)Nc1nc2ccccc2s1	0.397
COCCOC(=O)N1C(=O)[C@@]2(c3cc(C#CCC(C(=O)OC)C(=O)OC)ccc31)[C@H](c1ccc(O)cc1)N1[C@H](c3ccccc3)[C@H](c3ccccc3)OC(=O)[C@H]1[C@@H]2C(=O)NC[C@H](O)c1ccccc1	0.335
CCCCCCCCCCC(O)C1C=CC2C(=O)N(c3ccccc3)C(=O)C2N1Nc1ccccc1F (configuration not stated)	-0.571
COc1ccc(C(O)C2C=CC3C(=O)N(c4ccccc4)C(=O)C3N2Nc2ccc(C(C)C)cc2)c2ccccc12 (configuration not stated)	0.0751
O=C1C2C=CC(C(O)c3cc(C(F)(F)F)cc(C(F)(F)F)c3)N(Nc3ccccc3F)C2C(=O)N1c1ccccc1 (configuration not stated)	-0.855
C=C(CCCC)C(=O)CC[C@@H](OC(=O)c1cccnc1)c1ccc(OCCO)cc1	0.298
C=C(/C(=C/C[C@@H](OC(=O)c1ccncc1)c1cccc(OCCO)c1)c1cnc2ccccc2c1)C(C)C	0.922
CC(C)CNC(=O)[C@@]1(c2ccc([N+](=O)[O-])cc2)CC(=O)N(C2CCCCC2)[C@@H]1c1ccc(CO)cc1	0.103
C[C@]1(C(=O)O)c2ccccc2C(=O)N(Cc2ccc(OC(F)(F)F)cc2)[C@H]1c1ccc(CO)cc1	-0.409
C=C(COC)C(=O)CC[C@H](OC(=O)c1cccnc1)c1ccc(CO)o1	0.393
COCCOC(=O)N1C(=O)[C@@]2(c3cc(C#CCC(C(=O)OC)C(=O)OC)ccc31)[C@H](C(=O)NC[C@H](O)c1ccccc1)[C@H]1C(=O)O[C@H](c3ccccc3)[C@H](c3ccccc3)N1[C@@H]2c1ccc(O)cc1	-0.239
Cc1cccc([C@H]2C[C@H]3C(Br)=C[C@@H]2C(=O)[C@]32CO2)c1	-0.0431
C=CCC(OC(C)=O)[C@@H]1[C@@H](N(Cc2ccc(-c3cccc(C(F)(F)F)c3)o2)C(=O)c2cccc3ccccc23)c2cc(OCCCO)ccc2N1C(=O)Cc1ccc(OC)cc1 (some centres not stated)	-0.198
CC(C)C[C@@H]1NC(=O)[C@@]23C(=O)N[C@@H](Cc4ccccc4)C2[C@H](C)[C@@]2(C)O[C@H]2C3/C=C/C/C=C\CNC(=O)[C@@H](C)NC1=O (some centres not stated)	0.401
CCOC(=O)C1=CCN(S(=O)(=O)c2ccc(C)cc2)C1c1ccccc1 (configuration not stated)	0.204
COCCOC(=O)N1C(=O)[C@@]2(c3ccccc31)[C@H](c1ccccc1OCCO)N1[C@H](c3ccccc3)[C@H](c3ccccc3)OC(=O)[C@H]1[C@@H]2C(N)=O	0.888
C=C(COC)C(=O)CC[C@@H](OC(=O)c1cccnc1)c1ccccc1OCCO	-0.333
